According to PubChem BioAssay AID651804 (National Center for Advancing Translational Sciences (NCATS), 2012):
Out of some 1,200 compounds screened, about 20 (2%) were called active. About 23% were inconclusive and are not listed. For the sample, actives were picked, then their nearest neighbours and some compounds at random. A number with no mark means an inactive call. Calls come from the whole dose curve; as a rule, active = well fitted inhibition curve with a large enough effect; inconclusive = small, poorly fitted or top-dose-only effect; inactive = no such curve, though single readings can be large or run the other way.

molecular target: Transcriptional regulator ERG (Homo sapiens) (UniProt P11308); test: qHTS for Small Molecule Inhibitors of the ERG Ets/DNA interaction: HTRF assay against cherry picks; conditions: His-ERG Ets domain with biotin-DNA; series mostly up to 154 µM; activity change, negative = inhibition: at the top concentration
Description: The Ets family of proteins is a family of ~30 conserved transcription factors defined by the presence of an ~85 amino acid domain referred to as the Ets domain, which mediates sequence-specific DNA binding to a core DNA element GGAA/T.The Ets family member ERG has been linked to several neoplasms. […] More extensive studies of the effects of over-expression of ERG in prostate cells have recently been carried out and have shown that over-expression of ERG results in increased invasion. […] We will carry out a high throughout screen to identify inhibitors of the interaction between ERG and DNA using a fluorescence polarization (FP) assay with a His-tagged ERG Ets domain and fluorescently-labeled DNA probes to develop small molecule inhibitors of this interaction as probes to test this hypothesis and lay the groundwork for the development of targeted therapies against ERG. This is the counterscreen against the cherry picks. NIH Molecular Libraries Probe Production Network [MLPCN] NIH Chemical Genomics Center [NCGC] Grant: NS066464 PI Name: John Bushweller, University of Virgina
2 ul of protein solution (200 nM ERG domain in 300mM KCl, 50mM Tris-HCl, 1mM EDTA, 1mM DTT, pH 7.5); 20 nl Control plate and compound library plate; 2 ul of 200 nM biotin-DNA; incubate for 10 min at RT; 1 ul of anti-His antibody conjugated to the long-life fluorescent cryptate donner […] (5ng/ul) and streptavidin conjugated to the acceptor compound […] (0.2 ng/ul) mix; incubate 10 min and measure FRET (Excitation = 320 nm, Emission = 615, 665 nm).
Potency is the fitted concentration of half-maximal effect.

Chain of Transcriptional regulator ERG (Homo sapiens) (P11308 whole entry, looked up, the tested form may be a part): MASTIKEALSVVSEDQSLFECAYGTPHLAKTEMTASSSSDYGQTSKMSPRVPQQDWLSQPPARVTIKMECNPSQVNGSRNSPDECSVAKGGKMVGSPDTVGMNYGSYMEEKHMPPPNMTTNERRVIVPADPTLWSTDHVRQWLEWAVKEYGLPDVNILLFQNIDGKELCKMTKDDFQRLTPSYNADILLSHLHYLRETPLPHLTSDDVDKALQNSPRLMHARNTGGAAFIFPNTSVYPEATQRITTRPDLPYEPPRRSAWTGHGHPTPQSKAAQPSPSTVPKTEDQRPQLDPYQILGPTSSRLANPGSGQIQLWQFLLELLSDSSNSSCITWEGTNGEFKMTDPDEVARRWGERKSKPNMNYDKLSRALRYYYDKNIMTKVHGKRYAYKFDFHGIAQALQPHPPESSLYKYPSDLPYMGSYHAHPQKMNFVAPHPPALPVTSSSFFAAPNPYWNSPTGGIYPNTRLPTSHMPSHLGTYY

| Structure (SMILES) | activity change, negative = inhibition | Potency |
| --- | --- | --- |
| O=C(CSC1=NCCS1)NC(NC(=O)CSC1=NCCS1)c1ccccc1 | -23% |  |
| CCN(C(=O)COC(=O)c1ccc(=O)n(Cc2ccccc2)n1)C1CCS(=O)(=O)C1 (stereo unspecified) | -38% |  |
| Cc1ccccc1C(=O)N/N=C1/SCC(=O)N1Cc1ccccc1 | 1.11% |  |
| Cc1cc(F)ccc1NC(=O)c1ccc(NS(=O)(=O)c2cc(C(C)(C)C)ccc2C)cc1 | -11.9% |  |
| Cc1[nH]c2ccc(C(=O)OCC(=O)Nc3cccc(S(N)(=O)=O)c3)cc2c1C | -12.7% |  |
| CCN(C(=O)CSc1nc2cc(C(=O)O)ccc2c(=O)n1Cc1ccccc1)c1ccccc1 | -26.9% |  |
| COc1ccc(NC2CCCN(C(=O)C3(C)CCCCC3)C2)cc1OC (stereo unspecified) | -11.5% |  |
| Cc1ccc(COC(=O)CCN=C2NS(=O)(=O)c3ccccc32)cc1 | -23.1% |  |
| CCCC(=O)Nn1cnc2c(c1=O)C1(CCCCC1)Cc1ccccc1-2 | -1.01% |  |
| Cc1occc1C(=O)NCCc1ccc(Cl)cc1 | 2.02% |  |
| C=CCC[C@H](Cc1ccc(F)cc1)C(=O)OC[C@@H](Cc1c[nH]c2ccccc12)NC(=O)[C@H](CC=C)CC(=O)N(CCO)Cc1ccccc1 | -14.7% |  |
| Nc1ccc2[nH]ncc2c1 | -70.6% |  |
| CC(=O)OCC(=O)C1=CCC2C3CCC4=CC(=O)C=CC4(C)C3(F)C(OC(C)=O)CC12C (stereo unspecified) | -16.2% |  |
| CSc1nc2c(c(=O)[nH]1)C(c1cccc(Br)c1)CC(=O)N2 (stereo unspecified) | -7% |  |
| CCc1cc(C(=O)OC)c(NC(=O)CN2CCN(C(=O)C3CCCO3)CC2)s1 (stereo unspecified) | 7.69% |  |
| Nc1c2ccccc2nc2ccccc12 |  | 11.2 µM (active) |
| COc1ccc(N(CCC(=O)Nc2ccccc2F)S(=O)(=O)c2ccc(C)cc2C)cc1 | 1.43% |  |
| CC(=O)NC(CC(=O)Nc1nc(-c2ccccc2)c(C(C)=O)s1)c1ccccc1 (stereo unspecified) | -23% |  |
| Cc1ccc(-c2noc(C3CCCN(C(=O)c4cccc([N+](=O)[O-])c4)C3)n2)o1 (stereo unspecified) | -24.6% |  |
| Cc1nn(C2CCS(=O)(=O)C2)c(Cl)c1/C=C/C(=O)OCC(=O)c1c[nH]c2ccccc12 (stereo unspecified) | -21.3% |  |
| CCOC(=O)CC1C(=O)NCCN1C(=O)c1c(F)cccc1F (stereo unspecified) | -22.2% |  |
| Cc1ccc2nc3c(c(N)c2c1)CCN3C | -20.7% |  |
| Cc1noc(C)c1S(=O)(=O)N(CC(=O)NCc1ccc(F)cc1)c1ccc(C(C)C)cc1 | -22.4% |  |
| Cc1cc(S(=O)(=O)N2CCOCC2)ccc1OCC(=O)Nc1ccc(F)c(Cl)c1 | -25.9% |  |
| COc1ccc(S(=O)(=O)NCC2CC3C=CC2C3)cc1OC (stereo unspecified) | -23.8% |  |
| Cc1cc2cc(CNC(=O)C(C)Oc3ccccc3)ccc2n1C (stereo unspecified) | -9.92% |  |

| Structure (SMILES) | activity change, negative = inhibition | Potency |
| --- | --- | --- |
| COc1cc(OC)cc(C(=O)NCC(=O)OCc2csc(-c3ccccc3)n2)c1 | 34.1% |  |
| CCOc1ccccc1NC(=O)COc1ccc2ccc(=O)oc2c1 | 5.68% |  |
| CCCN(CC(=O)Nc1ccc(F)c(F)c1F)C(=O)C1CC(=O)N(Cc2ccccc2)C1 (stereo unspecified) | -22.6% |  |
| Cc1nn(-c2ccc(Cl)cc2)c2[nH]c(CCl)cc(=O)c12 | -6.79% |  |
| O=C(CCc1c[nH]c2ccccc12)NCc1ccco1 | -5.25% |  |
| Cc1ccc(NC(=O)c2cc3cc(OC(F)(F)F)ccc3[nH]2)cc1 | -19% |  |
| Nc1cccc2nc3ccccc3cc12 |  | 50.1 µM (active) |
| CN(C)c1nc2n(c(=S)n1)CCS2 | -23.1% |  |
| Cc1nonc1C1CCCN1C(=O)c1cc(COc2ccc(F)cc2Cl)on1 (stereo unspecified) | -30.1% |  |
| Cc1ccc(S(=O)(=O)N2CCC[C@H]2C(=O)NC2CCCCC2)cc1 | -19.9% |  |
| O=C(COc1ccccc1)Nc1ccc2c(c1)Cc1cc(NC(=O)COc3ccccc3)ccc1-2 | -25.6% |  |
| CCNc1nc(OCC)nc(N2CCC(Cc3ccccc3)CC2)n1 | 4.46% |  |
| O=C1[C@H]2[C@@H](c3ccc(F)cc3)N3C(=O)N(c4cccc(F)c4)C(=O)[C@@]3(Cc3ccccc3)[C@H]2C(=O)N1C1CCCCC1 | -28.6% |  |
| COc1ccc(-c2cc(N)n(S(=O)(=O)Cc3ccccc3)n2)c(OC)c1 | -25% |  |
| CCOc1ccccc1N1CCN(C(=O)c2cc(S(=O)(=O)N(C)C)ccc2N2CCCC2)CC1 | -17.2% |  |
| CCOC(=O)CSc1nc2ccc(NC(=O)c3ccc(F)cc3)cc2s1 | 26.8% |  |
| CCn1nc(C)cc1C(=O)N1CCCC(N2CCN(Cc3ccc4c(c3)OCO4)CC2)C1 (stereo unspecified) | -15.2% |  |
| O=C(C1CC(=O)N(c2ccc(Cl)cc2)C1)N1CCCCCC1 (stereo unspecified) | 0.955% |  |
| O=C(C1CCN(CCc2ccccc2)CC1)N1CCOCC1 | -17% |  |
| Cc1cc(C)cc(NC(=O)CCOc2ccccc2)c1 | -18.5% |  |
| COc1ccc(CNC(=O)COC(=O)CCOc2ccccc2)cc1 | -27.1% |  |
| COc1ccc(CNC(=O)CN2C(=O)NC3(CCCCCC3)C2=O)cc1OC | -24.8% |  |
| CCC(Oc1ccccc1F)C(=O)NCCCn1ccnc1 (stereo unspecified) | -4.46% |  |
| COc1ccc(S(=O)(=O)NNC(=S)NCCc2ccccc2)c(OC)c1 | -17.7% |  |
| O=C(OCC(=O)c1c[nH]c2ccccc12)c1ccc([N+](=O)[O-])s1 |  | 35.5 µM (active) |
